# Measurements reported in the supplement of paper PMC7726561.
# Whole data set: some 1,400 sequences, median “thermal melting temperature (Tm) of peptide-HLA complex” near 60, cut for the lowest 2% near 45. The sample as a whole holds a higher share of the lowest values than the screen did.
# B1: unnamed (peptide)
# chain: FPNIPGKSL
# B2: unnamed (peptide)
# chain: APRWLEEEAAL
# B3: unnamed (peptide)
# chain: IPIGGGTSV
# B4: unnamed (peptide)
# chain: SPASFLRSL
# B5: unnamed (peptide)
# chain: SPASRSISL
# B6: unnamed (peptide)
# chain: QPASFAVSL
# B7: unnamed (peptide)
# chain: NPRLNILDTL
# B8: unnamed (peptide)
# chain: GPIYPGHGM
# B9: unnamed (peptide)
# chain: YPRMQVTVF
# B10: unnamed (peptide)
# chain: APKSPSSEWL
# B11: unnamed (peptide)
# chain: YPRAQLEVSAL
# B12: unnamed (peptide)
# chain: APAPPTTTTI
# B13: unnamed (peptide)
# chain: VPMPLPTVL
# B14: unnamed (peptide)
# chain: RPALPSTQQL
# B15: unnamed (peptide)
# chain: APDKHHITPLL
# B16: unnamed (peptide)
# chain: TPMPKDVRQSL
# B17: unnamed (peptide)
# chain: KPHLPSVTYL
# B18: unnamed (peptide)
# chain: NVKKVSLEL
# B19: unnamed (peptide)
# chain: APAGLPRETL
# B20: unnamed (peptide)
# chain: IPDHFRPPL
# B21: unnamed (peptide)
# chain: VIRELSRAL
# B22: unnamed (peptide)
# chain: KPINVRVTTM
# B23: unnamed (peptide)
# chain: RPIESPGGSVL
# B24: unnamed (peptide)
# chain: LPGISREAL
# B25: unnamed (peptide)
# chain: SPRDPVLTL
# B26: unnamed (peptide)
# chain: QPRDPSSTL
# B27: unnamed (peptide)
# chain: LPSKPSSTL
# B28: unnamed (peptide)
# chain: SPRFPAQYL
# B29: unnamed (peptide)
# chain: RPLPGALGV
# B30: unnamed (peptide)
# chain: VPNAGRGLV
# B31: unnamed (peptide)
# chain: HPREPLPPIQ
# B32: unnamed (peptide)
# chain: IPSSHPVSL
# B33: unnamed (peptide)
# chain: HPREPALGP
# B34: unnamed (peptide)
# chain: RPAGPVAVGI
# B35: unnamed (peptide)
# chain: SPRVQFQSL
# B36: unnamed (peptide)
# chain: RPAEVGGMQL
# B37: unnamed (peptide)
# chain: RPDYRNITF
# B38: unnamed (peptide)
# chain: NPRNFSDNQL
# B39: unnamed (peptide)
# chain: IFSEVPVQL
# B40: unnamed (peptide)
# chain: GVRPFGVSL
# B41: unnamed (peptide)
# chain: SPYPGLRLI
# B42: unnamed (peptide)
# chain: SPGPSRPGL
# B43: unnamed (peptide)
# chain: SPAEPSVYATL
# B44: unnamed (peptide)
# chain: AVILRALSL
# B45: unnamed (peptide)
# chain: FPHLREEIL
# B46: unnamed (peptide)
# chain: SPASRSISLL
# B47: unnamed (peptide)
# chain: LPKDQGITL
# B48: unnamed (peptide)
# chain: APAPRPSL
# B49: unnamed (peptide)
# chain: LPRTVTQLV
# B50: unnamed (peptide)
# chain: RPISVIGGVSL
# B51: unnamed (peptide)
# chain: APSGGRLLSA
# B52: unnamed (peptide)
# chain: LPRQPPMSL
# B53: unnamed (peptide)
# chain: LPNGRDTPAL
# B54: unnamed (peptide)
# chain: SPAFSTRVL
# B55: unnamed (peptide)
# chain: KPFDQTTISL
# B56: unnamed (peptide)
# chain: RPRPGNILLQL
# Biological target: HLA-B*07:02
# Assay: thermal melting temperature (Tm) of peptide-HLA complex; higher = more thermostable pHLA complex
# Settings: C1R-B*07:02
# 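Further: lysates heated 10 min at 37–73 °C, complexes pulled down with pan-HLA I antibody, peptide signal by DIA-MS relative to 37 °C, Tm where half the complex is unfolded.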
row,Sequence,thermal melting temperature
1,B28,62.6 °C
2,B45,51.6 °C
3,B20,60.4 °C
4,B48,58.1 °C
5,B35,61.7 °C
6,B18,44.3 °C
7,B31,51.3 °C
8,B16,44.5 °C
9,B11,61.5 °C
10,B39,42.1 °C
11,B26,43.5 °C
12,B32,56.2 °C
13,B49,45.6 °C
14,B36,59.1 °C
15,B10,51.9 °C
16,B23,45.3 °C
17,B2,62.7 °C
18,B41,61.8 °C
19,B53,59.2 °C

row,Sequence,thermal melting temperature
1,B56,55.6 °C
2,B37,61.7 °C
3,B47,61.7 °C
4,B40,57.4 °C
5,B13,62.6 °C
6,B7,51.2 °C
7,B24,41.3 °C
8,B14,57.6 °C
9,B9,61.9 °C
10,B17,60.8 °C
11,B3,41.6 °C
12,B55,61.3 °C
13,B25,64.4 °C
14,B29,59 °C
15,B52,66.1 °C
16,B30,58.5 °C
17,B50,62.3 °C
18,B54,60.3 °C
19,B4,40.6 °C

row,Sequence,thermal melting temperature
1,B15,43.7 °C
2,B46,57.1 °C
3,B21,45.3 °C
4,B34,43.3 °C
5,B1,62 °C
6,B22,56 °C
7,B42,56.1 °C
8,B51,60.1 °C
9,B27,58.1 °C
10,B43,62.8 °C
11,B8,59.2 °C
12,B38,53 °C
13,B44,61.1 °C
14,B6,62.8 °C
15,B12,61 °C
16,B19,58.1 °C
17,B33,55.3 °C
18,B5,61 °C
